In PubChem BioAssay (NCI):
About 79,000 compounds went through this panel and 15% of them were active in at least one assay; those are over-represented in the sample as a whole. The source made the active and inactive calls. No stated cut-off is given here; in the data, active means growth inhibition above about 70%; inactive means the rest.

Legend:
[1] = NCI Yeast Anticancer Drug Screen. Data for the wt1 strain (AID 149);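 further: 0% = growth of vehicle-treated wt1 cultures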; conditions: S. cerevisiae wt1 strain (SPY 50644) growth inhibition, stronger effect = higher value
Outline: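 Using yeast strain wt1, compound-induced growth inhibition was determined against vehicle-treated cultures.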

[2] = NCI Yeast Anticancer Drug Screen. Data for the rad50EPP+ strain (AID 151);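 further: 0% = growth of vehicle-treated control cultures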; conditions: S. cerevisiae rad50 mutant strain, stronger effect = higher value
Outline: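 Vehicle-normalised growth inhibition; rad50EPP+ yeast strain, altered in DNA damage repair, compound-treated.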

[3] = NCI Yeast Anticancer Drug Screen. Data for the mgt1 strain (AID 153); conditions: S. cerevisiae mgt1 mutant growth inhibition, stronger effect = higher value
Outline: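 Vehicle-normalized growth inhibition is determined in mgt1 yeast, a strain selected for a defined alteration in DNA repair or cell cycle control.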

[4] = NCI Yeast Anticancer Drug Screen. Data for the rad50 strain (AID 155);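 further: 0% = growth of vehicle-only cultures of the same strain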; conditions: S. cerevisiae rad50 strain growth inhibition, stronger effect = higher value
Outline: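 Relative growth inhibition (compound vs vehicle) was measured in yeast with a defined repair-gene alteration.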

[5] = NCI Yeast Anticancer Drug Screen. Data for the mec2-1 strain (AID 157); conditions: S. cerevisiae mec2-1 strain, stronger effect = higher value
Outline: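 Mutant yeast (mec2-1) grown with compound; growth inhibition relative to vehicle control reported.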

[6] = NCI Yeast Anticancer Drug Screen. Data for the rad14 strain (AID 159);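 further: 0% = growth of vehicle-treated control cultures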; conditions: S. cerevisiae rad14 strain growth inhibition, stronger effect = higher value
Outline: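 Screen for anticancer potential: a yeast strain altered in DNA damage repair is grown with compound, and reduced growth is quantified against vehicle controls.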

[7] = NCI Yeast Anticancer Drug Screen. Data for the sgs1 mgt1 strain (AID 161);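 further: 0% = growth of cultures given vehicle only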; conditions: S. cerevisiae sgs1 mgt1 strain, stronger effect = higher value
Outline: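 Yeast cells carrying a defined DNA-repair defect were exposed to test compounds. Growth inhibition was measured relative to vehicle-treated controls.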

[8] = NCI Yeast Anticancer Drug Screen. Data for the CLN2oe strain (AID 163);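 further: 0% = growth of vehicle-only control cultures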; conditions: S. cerevisiae CLN2oe strain, stronger effect = higher value
Outline: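 Compounds are applied to yeast harbouring a defined cell-cycle control change; reduced growth compared with vehicle-treated controls gives the value.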

[9] = NCI Yeast Anticancer Drug Screen. Data for the cln2 rad14 strain (AID 165);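 further: 0% = growth equal to vehicle treated cultures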; conditions: S. cerevisiae cln2 rad14 strain, stronger effect = higher value
Outline: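 Readout is yeast growth inhibition versus vehicle-treated controls, using a strain with cln2 and rad14 alterations exposed to compound.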

[10] = NCI Yeast Anticancer Drug Screen. Data for the bub3 strain (AID 167); conditions: S. cerevisiae bub3 mutant strain, stronger effect = higher value
Outline: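 Screening used yeast with an engineered genetic alteration affecting cell cycle control. Compound-exposed cultures were compared with vehicle cultures, and reduced growth was taken as inhibition.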

[11] = NCI Yeast Anticancer Drug Screen. Data for the mlh1 strain (AID 171);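 further: 0% = growth of vehicle-treated control cultures of the same strain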; conditions: S. cerevisiae mlh1 strain growth inhibition, stronger effect = higher value
Outline: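 Measured: yeast growth. Reference: vehicle-treated controls. Organism: strain with a defined alteration affecting DNA damage repair or cell cycle control, treated with compound.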

[12] = NCI Yeast Anticancer Drug Screen. Data for the sgs1 strain (AID 173);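 further: 0% = growth of vehicle-only control cultures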; conditions: S. cerevisiae sgs1 mutant, stronger effect = higher value
Outline: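 Each compound was added to cultures of the altered yeast strain. Growth was recorded, and inhibition was derived by comparison with vehicle controls.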

[13] = NCI Yeast Anticancer Drug Screen. Data for the mlh1 rad18 strain (AID 175); conditions: S. cerevisiae mlh1 rad18 strain growth inhibition, stronger effect = higher value
Outline: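 Genetically defined yeast (DNA repair-deficient) exposed to compounds; growth inhibition determined relative to vehicle.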

[14] = NCI Yeast Anticancer Drug Screen. Data for the rad18 strain (AID 177); conditions: S. cerevisiae rad18 mutant growth inhibition, stronger effect = higher value
Outline: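 Vehicle-treated cultures served as the baseline for scoring compound-induced growth inhibition in DNA-repair-mutant yeast.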

[15] = at 5.0 µM (retest, dose inferred, filed as 0.5)
[16] = at 50.0 µM (retest, dose inferred, filed as 5.0)

Measured: growth inhibition

CCCCCCCCCCCC(=O)N(C)C
inactive: [1]; at 1.2 µM -15% | [1]; at 3.7 µM -13% | [1]; at 11.0 µM -14% | [1]; at 33.0 µM -14% | [2]; at 1.2 µM 5% | [2]; at 3.7 µM 18% | [2]; at 11.0 µM 20% | [2]; at 33.0 µM 47% | [3]; at 1.2 µM 7% | [3]; at 3.7 µM 3% | [3]; at 11.0 µM 18% | [3]; at 33.0 µM 23% | [4]; at 1.2 µM -2% | [4]; at 3.7 µM -5% | [4]; [15] 38% | [4]; at 11.0 µM -18% | [4]; at 33.0 µM 29% | [5]; at 1.2 µM -34% | [5]; at 3.7 µM -24% | [5]; [15] 42% | [5]; at 11.0 µM -27% | [5]; at 33.0 µM 34% | [6]; at 1.2 µM 7% | [6]; at 3.7 µM 2% | [6]; at 11.0 µM 12% | [6]; at 33.0 µM 34% | [7]; [15] -2% | [8]; at 1.2 µM 2% | [8]; at 3.7 µM 19% | [8]; at 11.0 µM 2% | [8]; at 33.0 µM 0% | [9]; [15] 31% | [10]; at 1.2 µM 3% | [10]; at 3.7 µM -28% | [10]; [15] -4% | [10]; at 11.0 µM 3% | [10]; at 33.0 µM 18% | [11]; at 1.2 µM -32% | [11]; at 3.7 µM -35% | [11]; at 11.0 µM -26% | [11]; at 33.0 µM -28% | [12]; at 1.2 µM -18% | [12]; at 3.7 µM -8% | [12]; at 11.0 µM -13% | [12]; at 33.0 µM 34% | [13]; [15] 41% | [14]; at 1.2 µM -9% | [14]; at 3.7 µM -4% | [14]; at 11.0 µM -7% | [14]; at 33.0 µM 15%
active: [1]; at 100.0 µM 99% | [2]; at 100.0 µM 90% | [3]; at 100.0 µM 99% | [4]; [16] 92% | [4]; at 50.0 µM 90.5% | [4]; at 100.0 µM 98% | [5]; [16] 96% | [5]; at 50.0 µM 92.7% | [5]; at 100.0 µM 98% | [6]; at 100.0 µM 99% | [7]; [16] 98% | [7]; at 50.0 µM 93.2% | [8]; at 100.0 µM 98% | [9]; [16] 98% | [9]; at 50.0 µM 91.5% | [10]; [16] 97% | [10]; at 50.0 µM 92% | [10]; at 100.0 µM 98% | [11]; at 100.0 µM 98% | [12]; at 100.0 µM 98% | [13]; [16] 94% | [13]; at 50.0 µM 91% | [14]; at 100.0 µM 98%
